The values below come from PubChem BioAssay (NCI).

A short description of the test: NCI Yeast Anticancer Drug Screen. Data for the wt2 strain (AID 169).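 Note: 0% = growth of vehicle-treated yeast cultures.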 Conditions: S. cerevisiae wt2 strain growth inhibition, hits give high values. As for the experimental part:
Growth inhibition of yeast strains with defined genetic alterations is measured as a screen for potential anti-cancer activity. Selected strains with alterations in DNA damage repair or cell cycle control were exposed to compounds and growth inhibition was measured relative to vehicle treated controls. The strain used in this assay is wt2

The panel holds about 79,000 compounds, 15% with a hit somewhere; the sample as a whole holds those more often. Values without a mark were called inactive. Activity calls are given as the source filed them. Cut-off read from the data, not from the text of the source: active = growth inhibition above about 70%; inactive = the rest.

As for `CC(C)S(=O)(=O)/C=C\S(=O)(=O)C(C)C`, the growth inhibition reads like this: (at 1.2 µM) 5%; (at 3.7 µM) 15%; (at 11.0 µM) 44%; (at 33.0 µM) 90% (active); (at 100.0 µM) 99% (active).
Regarding `O=C1c2ccccc2-c2cc3ccccc3c(=O)n21`, the growth inhibition runs as follows: (at 1.2 µM) 4%; (at 3.7 µM) 9%; (at 11.0 µM) 31%; (at 33.0 µM) 73% (active); (at 100.0 µM) 73% (active).
Turning to `NNc1ccccc1-c1nc2ccccc2[nH]1`, the growth inhibition is 1% (at 1.2 µM); 0% (at 3.7 µM); -1% (at 11.0 µM); -1% (at 33.0 µM); 47% (at 100.0 µM).
In the case of `NC(N)=NC(N)=Nc1ccccc1` (tested in a mixture with another compound), the growth inhibition by setting is: (at 1.2 µM) -1%; (at 3.7 µM) -1%; (at 11.0 µM) 3%; (at 33.0 µM) 20%; (at 100.0 µM) 77% (active).
For `O=C(NC(N1CCN(c2cc3c(cc2F)c(=O)c(C(=O)O)cn3C2CC2)CC1)(C(F)(F)F)C(F)(F)F)c1ccccc1`, the growth inhibition (at 1.2 µM) is -2%; the growth inhibition (at 3.7 µM) was -2%; the growth inhibition (at 11.0 µM) is -1%; the growth inhibition (at 33.0 µM) is 9%; the growth inhibition (at 100.0 µM) is 34%.
With `O=C(O)c1c2ccc(Cl)cc2nc2[nH]c(=O)[nH]c(=O)c12`, the growth inhibition is -30% (at 1.2 µM); -33% (at 3.7 µM); -25% (at 11.0 µM); -23% (at 33.0 µM); 4% (at 100.0 µM).
As for `CC(C)=CCc1c2c(c(O)c3c(=O)c(-c4ccc(O)c(O)c4)coc13)C=CC(C)(C)O2`, the growth inhibition is -50% (at 1.2 µM); -52% (at 3.7 µM); 77% (active) (at 11.0 µM); 92% (active) (at 33.0 µM); 87% (active) (at 100.0 µM).
In the case of `CC/C(=C(\c1ccccc1)c1ccc(OCC[N+](C)(C)C)cc1)c1ccccc1`, the growth inhibition is -2% (at 1.2 µM); 55% (at 3.7 µM); 99% (active) (at 11.0 µM); 99% (active) (at 33.0 µM); 99% (active) (at 100.0 µM).
